Screening data as filed in PubChem BioAssay.
PLK1 PBD block: qHTS for Inhibitors of PLK1-PDB (polo-like kinase 1 - polo-box domain): Primary Screen. Serine/threonine-protein kinase PLK1 (Homo sapiens), P53350. Plk1 PBD binding of FITC phosphopeptide, fluorescence polarization. Potency, µM, without a hit: max response, negative = inhibition, hits mostly inhibitors. 2.8% of 360,000 active; note: potency is the fitted concentration of half-maximal effect; series mostly up to about 57 µM; % is set by controls: 0 for no effect and ±100 for the full control effect; nearly all actives have a fitted effect of over 65% in size
JMJD2A Tudor inh: qHTS Assay for Inhibitors of JMJD2A-Tudor Domain; Lysine-specific demethylase 4A (Homo sapiens), O75164; AlphaScreen JMJD2A-Tudor / H3K4me3 peptide binding; Potency, µM (series often up to 114 µM), without a hit: at the top dose activity change, negative = inhibition, most hits filed as inhibitors; 4.4% of 390,000 active; AID 504339, 2011; note: potency is the fitted concentration of half-maximal effect; % is set by controls: 0 for no effect and ±100 for the full control effect; nearly all actives have a fitted effect of over 50% in size
HP1b chromo inh: HTS for Inhibitors of HP1-beta Chromodomain Interactions with Methylated Histone Tails; Chromobox protein homolog 1 (Homo sapiens), P83916; AlphaScreen HP1-beta / biotin-H3K9me3 peptide binding; Potency, µM (doses to about 114 µM), for inactives: at the highest dose activity change, negative = inhibition, hits mostly inhibitors; 0.56% of 390,000 active; note: potency is the fitted concentration of half-maximal effect; nearly all actives have a fitted effect of over 70% in size
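Compound inhibition of the preformed complex between 50 nM HP1-beta and 50 nM biotinylated H3K9me3 peptide was read by AlphaScreen. Buffer was PBS pH 7.4 with 0.01% Tween-20. Incubations ran 30 min at room temperature, with 10 ug/mL donor/acceptor beads.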
KAT2A inh: qHTS Assay for Inhibitors of GCN5L2 | AID 504327, 2011 | Potency, µM (series often up to 58.9 µM), inactives show top-dose activity change, negative = inhibition, most hits filed as inhibitors | Histone acetyltransferase KAT2A (Homo sapiens), Q92830 | GCN5L2 HAT assay, ThioGlo1 CoA-SH fluorescence | 0.21% of 390,000 active; note: potency is the fitted concentration of half-maximal effect; % is set by controls: 0 for no effect and ±100 for the full control effect
Target sequence (Q92830 whole entry, looked up): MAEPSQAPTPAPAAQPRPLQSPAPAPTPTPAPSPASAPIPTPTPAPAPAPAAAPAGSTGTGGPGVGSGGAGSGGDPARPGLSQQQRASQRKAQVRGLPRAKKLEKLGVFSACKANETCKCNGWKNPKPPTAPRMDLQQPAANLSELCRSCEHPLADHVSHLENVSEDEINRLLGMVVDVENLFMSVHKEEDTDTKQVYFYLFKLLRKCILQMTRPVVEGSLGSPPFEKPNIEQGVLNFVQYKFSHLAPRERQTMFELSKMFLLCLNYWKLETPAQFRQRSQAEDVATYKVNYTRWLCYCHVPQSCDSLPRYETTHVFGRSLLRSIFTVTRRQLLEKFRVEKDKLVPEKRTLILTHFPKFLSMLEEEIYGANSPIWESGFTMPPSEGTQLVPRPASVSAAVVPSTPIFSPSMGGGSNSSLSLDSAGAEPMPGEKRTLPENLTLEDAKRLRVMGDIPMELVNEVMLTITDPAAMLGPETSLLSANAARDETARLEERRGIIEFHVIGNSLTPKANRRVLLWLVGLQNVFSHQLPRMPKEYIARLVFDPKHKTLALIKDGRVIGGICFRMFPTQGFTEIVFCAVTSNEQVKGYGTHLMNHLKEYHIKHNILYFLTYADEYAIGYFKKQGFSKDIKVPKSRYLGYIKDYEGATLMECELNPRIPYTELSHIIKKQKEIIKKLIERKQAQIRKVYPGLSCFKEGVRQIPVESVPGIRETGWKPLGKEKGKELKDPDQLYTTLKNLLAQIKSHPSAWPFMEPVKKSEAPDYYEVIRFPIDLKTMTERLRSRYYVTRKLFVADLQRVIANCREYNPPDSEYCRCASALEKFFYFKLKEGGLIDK
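Enzyme at 20nM final was mixed with library compounds for 15 min at room temperature. Peptide H3(1-25) at 75uM, acetyl-CoA at 70uM and ThioGlo1 at 50uM were then added. Plates were read immediately and after 20 min (Ex340nm/Em540nm).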
BAZ2B inh: qHTS Assay for Inhibitors of BAZ2B | Bromodomain adjacent to zinc finger domain protein 2B (Homo sapiens), Q9UIF8 | AlphaScreen BAZ2B-H3K14Ac peptide displacement | Potency, µM (top dose mostly 114 µM), inactives show top-dose activity change, negative = inhibition, hits mostly inhibitors | 4.4% of 360,000 active | AID 504333, 2011; note: potency is the fitted concentration of half-maximal effect; % is set by controls: 0 for no effect and ±100 for the full control effect; nearly all actives have a fitted effect of over 60% in size
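BAZ2B (50 nM) with biotin-H3(5-23)K14Ac peptide (50 nM) in PBS pH 7.4, 0.01% Tween-20, preformed 30 min, then compound 30 min at room temperature; top concentration 110uM. AlphaScreen streptavidin donor/nickel chelate acceptor beads (10 ug/mL final), 20 min dark, signal read.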
PI5P4K alpha inh: qHTS for Inhibitors of phosphatidylinositol 5-phosphate 4-kinase (PI5P4K). PI5P4Kalpha enzyme, ADP-Glo luminescence, 60 min; active compounds read low. max response, %. 1.2% of 330,000 active; active = max response of -50% or lower; inconclusive = between -30% and -50%; inactive = -30% or higher; note: value at the top dose of about 77 µM; % is set by controls: 0 for no effect and ±100 for the full control effect
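Controls without substrate or without enzyme flank wells where PI5P4Kalpha converts substrate using 5 microM ATP (final). Incubation lasts 60 minutes at room temperature; ADP formed is read by ADP-Glo luminescence.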
G9a inh: qHTS Assay for Inhibitors of Histone Lysine Methyltransferase G9a: Hit Confirmation; shares compounds with JMJD2A Tudor inh; G9a H3K9 monomethylation, AlphaScreen, 2 h; Potency, µM, usual class: inhibitors; 89% of 370 active; AID 588344, 2011; note: potency is the fitted concentration of half-maximal effect; nearly all actives have a fitted effect of over 65% in size
Starred values were filed as active, the others as inactive; ? = inconclusive; nt = no result shown; [ ] = dose if it differs, or a comment. This is a sample that favours compounds with a hit; in the whole collection about 7% have one here. Unless noted, calls come from the whole dose curve; as a rule, active = well fitted curve in the direction sought with a large enough effect; inconclusive = small, poorly fitted or top-dose-only effect, or another doubt; inactive = no such curve, though single readings can be large; an effect the other way counts as inactive or inconclusive.

SMILES	PLK1 PBD block	JMJD2A Tudor inh	HP1b chromo inh	KAT2A inh	BAZ2B inh	PI5P4K alpha inh	G9a inh
COc1ccccc1NC(=O)CSc1oc(-c2ccccc2)nc1S(=O)(=O)c1ccccc1	nt	-24%	10%	-9%	-4%	nt	nt
CCCCCCCCN1C(=O)[C@H](CC(=O)N2CCCC2)C[C@@]2(C(=O)OC)CC(C)(C)CC=C12	-8%	nt	nt	nt	nt	9	nt
CC(C)CC(=O)NCc1ccc2[nH]c3c(c2c1)CCCC3	-3%	-32%	4%	-6%	nt	-5	nt
O=C(NCc1ccccc1CN1CCCCC1)c1ccc(Cl)cc1N1CCCC1=O	1%	?	34%	-5%	3%	-1	7.9*
Cc1ccc2nc(N)[nH]c(=O)c2c1Sc1ccncc1	nt	nt	nt	-13%	nt	nt	11*
CCN(CC)c1ccc(NC(=O)Cn2nnc(-c3cccc(OC)c3OC)n2)c(C)c1	0%	-2%	35%	-9%	-1%	nt	7.1*
CN(C)c1ccc(Nc2nc(-c3cccnc3)cs2)cc1	-3%	-34%	-6%	-3%	?	1	0.5*
COC(=O)c1c(-c2cccs2)csc1NC(=O)COc1ccc(C(C)C)cc1	nt	-24%	?	-28%	-11%	nt	8.1*
Cc1c(P(=S)(c2ccccc2)c2ccccc2)[n+]2ccccc2n1CCCc1ccccc1	nt	-17%	nt	nt	nt	nt	nt
CCN(CC(=O)Nc1ccc(Br)cc1F)CC(=O)NC1CCS(=O)(=O)C1 (centres undefined)	5%	1%	25%	-5%	6%	0	nt
NC(=O)NC(=O)C(c1ccccc1)N1CCN(S(=O)(=O)c2ccc(Br)s2)CC1 (centres undefined)	-10%	-35%	17%	-3%	1%	2	nt
O=C1/C(=C/c2ccco2)Oc2c1ccc(O)c2CN1CCCCC1	?	-30%	7%	-15%	?	-26	nt
O=C(COc1ccc(Cl)cc1)Nc1sc2c(c1C(=O)Nc1cccc(Cl)c1)CCCC2	nt	71µM*	?	?	?	nt	3.6*
Oc1ccc(NCc2ccc(OCc3ccccc3)cc2)cc1	-9%	56µM*	?	-10%	40µM*	-21	1.3*
CCOc1ccc(NC(=O)c2c(NCc3cccnc3)sc3c2CCCC3)cc1	nt	22µM*	-11%	-17%	-29%	nt	1.6*
CC(=O)c1cccc(S(=O)(=O)NCCCN2CCOCC2)c1	0%	-12%	9%	-5%	12%	-2	nt
COc1cccc(NC(=O)C2CC(=O)n3cnnc3S2)c1 (centres undefined)	?	18µM*	-75%	10%	?	-3	0.18*
CC(C)n1cnc2cc(NCc3ccco3)ccc21	-8%	?	3%	-14%	-33%[57.1 µM]	nt	14*
CCOC(=O)c1cnc2ccccc2c1Nc1ccc(C(=O)O)cc1	-12%	-8%	37%	1%	-30%	-12	nt
OCCC1CN(Cc2cn[nH]c2C2CCCCC2)CCN1C1CCCC1 (centres undefined)	3%	-11%	28%	-3%	-14%	3	nt
COCCn1c(CNC(=O)c2cc(OC)c(OC)c(OC)c2)nc2cccnc21	nt	-10%	28%[57 µM]	-2%	-2%	nt	nt
O=C(Nc1ccc(N2CCCC2)cc1)c1cccc(F)c1	-11%	50µM*	?	-27%	?	nt	1.6*
O=[N+]([O-])c1ccc([S+](=O)([O-])N2CCN([S+](=O)([O-])c3ccc4c(c3)OCCO4)CC2)c([N+](=O)[O-])c1	nt	-6%	nt	nt	nt	nt	nt
CSc1ncccc1C(=O)OCC(=O)NC12CC3CC(CC(C3)C1)C2	3%	1%	60%	-10%	nt	12	nt
COc1ccc(CN2CCc3ccccc3C2)cc1Br	-7%	28µM*	-27%	-3%	50µM*	6	11*
SMILES	PLK1 PBD block	JMJD2A Tudor inh	HP1b chromo inh	KAT2A inh	BAZ2B inh	PI5P4K alpha inh	G9a inh
O=c1cc(CSc2ccc(Cl)cc2)nc(-c2ccccc2)[nH]1	-11%	-16%	9%[57 µM]	-17%	-2%	3	nt
CCN(CC)c1ccc(NC(=O)COC(=O)CCC(=O)c2ccc(F)cc2)cc1	-7%	-35%	-21%	0%	?	7	1.6*
COc1cccc(C(=O)Nc2ccc(N(C)C)cc2)c1OC	-20%	56µM*	?	-10%	50µM*	-8	7.1*
CN(C)c1ccc(NC(=O)Nc2ccc3snnc3c2)cc1	-12%	-16%	-27%	-5%	-35%	-13	1.6*
Cc1ccccc1S(=O)(=O)N(CC(O)CN1C(=O)NC(C)(C)C1=O)c1ccccc1 (centres undefined)	-14%	-7%	19%[57 µM]	0%	2%	-14	nt
C=CCOc1c(Br)cc(/C=C2\SC(=Nc3ccccc3)NC2=O)cc1OC	-4%	-14%	30%	-1%	-31%	-16	nt
OCCCCNc1cccc2ccccc12	-15%	?	-20%	-29%	?	nt	5.6*
Cc1cc(NC(=O)CN(C)S(=O)(=O)c2ccc3c(c2)CCC(=O)N3)ccc1Br	nt	-12%	11%	-7%	-3%	nt	nt
O=C(Nc1cc(C(F)(F)F)ccc1N1CCOCC1)c1ccccc1	0%	-4%	32%	2%	-2%	nt	nt
CC(=O)c1ccc(NC(=O)C2CCN(S(=O)(=O)c3ccc4c(c3)CCCN4C(=O)C3CCC3)CC2)cc1	nt	2%	21%[57 µM]	1%	0%	nt	nt
CCCc1nc2ccc(C)cn2c1Cc1ccc(OC)cc1C	-14%	nt	nt	nt	nt	-1	nt
O=C(Nc1ccc(N2CCCC2)cc1)c1cccc(-c2cc3ccccc3oc2=O)c1	2.7µM*	28µM*	8.9µM*	28%	?	?	1.1*
COc1ccc(NC(=O)C2CC(=O)n3cnnc3S2)cc1 (centres undefined)	?	11µM*	-66%	7%	-34%	-25	0.18*
O=C(NCCC1=CCCCC1)c1cc(-c2ccncc2)nc2ccccc12	-10%	-4%	8%	0%	-19%	3	nt
COc1ccc(N2CCN(Cc3nc(-c4ccc(Cl)cc4Cl)no3)CC2)cc1	-1%	25µM*	?	-9%	35µM*	nt	4.5*
O=C(CC12CC3CC(C1)CC(CC(=O)NC1=NCCS1)(C3)C2)NC1=NCCS1	-16%	-8%	38%	3%	-8%	-11	nt
